Experimental data taken from PubChem BioAssay AID1490 (National Center for Advancing Translational Sciences (NCATS), 2009).
The campaign covered roughly 310,000 compounds. About 11,000 (3.5%) were called active. About 4% were inconclusive and are not listed. The call rests on the fitted dose curve; in most records, active means well fitted inhibition curve with a large enough effect; inconclusive means small, poorly fitted or top-dose-only effect, or another doubt; inactive means no such curve, though single readings can be large or run the other way. This excerpt belongs to a sample that is enriched for actives.

What follows are compounds tested against 4'-phosphopantetheinyl transferase ffp (Bacillus subtilis) (UniProt Q9F4F7) (assay: qHTS Assay for Inhibitors of Bacillus subtilis Sfp phosphopantetheinyl transferase (PPTase)). Details: Biochemical Sfp PPTase activity.
Summary of the method: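 Compounds were incubated with enzyme (final 15 nM) for 15 min at room temperature before substrate addition started the reaction. Fluorescence at 525 nm excitation, 598 nm emission was recorded immediately and after 30 minutes.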
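Further: the enzyme is Sfp with the accession as filed and its product quenches rhodamine fluorescence.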
Potency means the concentration at half of the fitted maximal effect.
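Wherever Largest response in the series, negative = inhibition is given: 0% = enzyme reaction without inhibitor and -100% = no enzyme wells.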

Potency, active:
O=C(NCc1ccc(Cl)cc1)c1cc2c(nc3sccn32)s1 50.1 µM, O=S(=O)(Nc1ccc2nc(-c3ccco3)[nH]c2c1)c1ccccc1 28.2 µM, CCOC(=O)c1cc2n(c1N)-c1ccccc1C2=O 8.91 µM, Cc1nnc(NC(=O)/C=C/c2ccco2)s1 11.2 µM, Cc1ccc(-c2c3c(=O)n(C)c(=O)n(C)c3cn2-c2ccccc2O)cc1 56.2 µM, CCOc1ccc(-n2c(N)c(C(=O)NCC3CCCO3)sc2=S)cc1 (stereo unspecified) 50.1 µM, CCN1CCN(CCNC(=O)c2ccc(/C=C3/Sc4ccccc4N(Cc4cccc(C)c4)C3=O)cc2)CC1 39.8 µM, CCOC(=O)c1c(NC(=O)C2(C)Cc3ccccc3C(=O)O2)sc2c1CCCC2 (stereo unspecified) 35.5 µM, COC(=O)c1sc(=S)n(-c2ccccc2)c1N 31.6 µM, Cc1cccc(NC(=O)/C(=C\c2ccco2)NC(=O)c2ccccc2)c1 50.1 µM, Cc1ccc(C)c(NC(=S)NNC(=S)Nc2ccc(C(C)C)cc2)c1 4.47 µM, COc1cc(C(=S)NCc2ccccc2)cc(Br)c1O 8.91 µM

Largest response in the series, negative = inhibition, inactive:
O=C(Nc1ccccc1C(=O)Nc1ccncc1)c1ccc([N+](=O)[O-])cc1 4.06%, O=C(Nc1cn(-c2ccccc2)nc1-c1ccccc1)c1ccccc1 -4.06%, CCN1CCN(CCNC(=O)c2ccc3c(c2)NC(=O)/C(=C\c2ccc(OC)c(OC)c2)S3)CC1 -5.49%, S=c1[nH]nc(-c2cccs2)n1/N=C/c1cn(-c2ccccc2)nc1-c1ccc(Cl)cc1 -17.4%, CC(=O)c1ccc(NC(=O)c2cc(-c3cccs3)on2)cc1 1.32%, O=C(CCNC(=O)C1CCN(S(=O)(=O)c2ccccc2)CC1)NC1CC1 5.65%, COC(=O)c1c(NC(=O)c2cccs2)sc2c1CCCC2 6.07%, O=C(CC1C(=O)NCCN1C(=O)c1ccc([N+](=O)[O-])cc1)Nc1cccc(Cl)c1 (stereo unspecified) 5.33%, CCC(=O)Nc1sc(C(=O)N2CCCCC2)c(C)c1C#N 8.83%, CCOC(=O)c1c(NC(=O)CSc2nccc(=O)[nH]2)sc(C)c1C 2.75%, Cc1ccc(CNC(=O)Cn2cnc(S(=O)(=O)N3CCCCC3)c2)o1 14.3%, COc1cc(CNC2CCCC2)c(Br)cc1OCc1ccccc1 9.9%, O=[N+]([O-])c1ccc(N2CCSCC2)cc1O 17.8%, Cc1ccc(-c2csc(NC3OC(=O)c4ccccc43)n2)cc1 (stereo unspecified) 7.08%, O=C(c1ccc(Cl)cc1)c1cnc(Nc2ccccc2)s1 -3.35%, CCCSc1nc2sc3c(c2c(=O)n1-c1ccc(OC)cc1)CCN(C)C3 -7.59%, O=P(O)(O)OC[C@H](O)CO 16.8%, COc1ccc(C(C(=O)NCC2CCCO2)N(C(=O)Cn2nnc3ccccc32)c2ccc(NC(C)=O)cc2)cc1OC (stereo unspecified) 15.5%, CCCn1c(SCC(=O)N2CCc3ccccc32)nnc1-c1ccncc1 15.4%, CC(C)(C)OC(=O)NCCCC1=CC2=CC(=O)C(C)(OC(=O)c3ccco3)C(=O)C2=CO1 (stereo unspecified) -0.751%, CCCCn1c(-c2cccc(C)c2)nc2cc3[nH]c(=O)c(C(C)C)nc3cc21 -18.3%, O=C(N/N=C/c1ccc(O)c2ccccc12)c1cccnc1 7.11%, CCOc1ccc2[nH]c(=O)c(CN(CCCO)S(=O)(=O)c3ccc(F)cc3)cc2c1 2.06%, Cc1cccc(NC(=O)CSCC(=O)Nc2nnc(C3CC3)s2)c1 -4.58%, COc1ccc2c(c1)O[C@@H](c1ccc3c(c1)OCO3)[C@H](OC(=O)NCCc1ccc(OC)c(OC)c1)C2=O 6.18%, CCc1ccc2c(c1)C(c1ccc([N+](=O)[O-])cc1)=NNC(c1ccccc1)=N2 -18%, O=C(O)CS/C(=C\c1ccc(F)cc1)c1nc2ccccc2s1 27.3%, Cc1ccc(C(=O)Oc2ccc(C(=S)N3CCOCC3)cc2)cc1 -21.7%, O=C(Nc1ncc([N+](=O)[O-])s1)C1COc2ccccc2O1 (stereo unspecified) -25.4%, COc1ccc(NS(=O)(=O)c2ccc(NC(=S)NC(=O)CC(C)C)cc2)cc1 3.37%, COc1ccccc1-c1nnc(NC(=O)c2cccc(N3C(=O)CCC3=O)c2)o1 2.11%, CC(=O)c1cccc(OCc2cc(C(=O)NC(C)Cc3cccnc3)no2)c1 (stereo unspecified) 16.6%, Cc1nonc1NC(=O)c1oc2ccccc2c1C -2.27%, Cc1cc(C)c2c(-c3ccc(F)cc3)c(C#N)c(=O)n(C)c2n1 10.3%, COc1ccccc1CN1CCN(C(c2ccccc2)c2ccccc2)CC1 -9.22%, Cc1cc(N(C)C)nc(Cl)n1 -4.8%, Cc1ccc(N2C(=O)C3CC3C2=O)cc1 (stereo unspecified) 15.7%, N#Cc1ccsc1NC(=O)CN1CCN(S(=O)(=O)c2cc(Cl)ccc2Cl)CC1 -21.5%, O=C(NCCc1ccccc1)C(=O)NCC1OCCN1S(=O)(=O)c1cccs1 (stereo unspecified) 15%, CN(CC(=O)NCc1ccncc1)S(=O)(=O)c1ccc(Br)cc1 13.4%, Cc1ccc(-n2c(C)nnc2SCC(=O)NC2CC2)cc1 4.57%, COc1cc(C(=O)NCc2ccncc2)cc(Br)c1OCc1ccccc1 4.37%, O=C(CN1C(=O)c2ccccc2S1(=O)=O)NC1CCCCC1 15.6%, Cc1ccc(OCc2nc3ccccc3n2C)cc1 16.9%, Cc1cccc(OCC(=O)NCCNC(=O)c2cccnc2)c1 3.63%, COc1cc(OC)cc(C(=O)Nc2nnc(SCC(=O)NCC3CCCO3)s2)c1 (stereo unspecified) -4.79%, CC(=O)c1cc(C#N)c(N2CCCCC2)nc1C 10.1%, O=C(NC1CCCC1)C(=O)c1c[nH]c2ccccc12 20.8%, COc1ccc(C)cc1NC(=O)NCCCCc1ccccc1 -4.5%
